# Only some compounds are listed: those with a hit (about 9.2% of all), similar ones and a draw of the others.
# HTT cytoprotect = cytoprotection in Huntington HTT-Q103 PC12 cell model. PC12 HTT-Q103 induced, cytoprotection, ATP luminescence, 40 h. Potency, µM (series often up to 56.4 µM), for the others: cytoprotection (ATP increase), hits mostly activators. hit rate 0.14% among 230,000. AID 1471; active = well fitted curve in the direction sought with a large enough effect; inconclusive = small, poorly fitted or top-dose-only effect, or another doubt; inactive = no such curve, though single readings can be large; an effect the other way counts as inactive or inconclusive; note: % of control where 0% means no effect; nearly all actives have a fitted effect of over 45% in size
#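 Huntington model: PC12 line, ecdysone-inducible HTTQ103 exon1–GFP, tebufenozide 100 nM. Test articles in a dose series. Endpoint luminescence from cellular ATP.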
# JMJD2E inh = JMJD2E (human) inhibition | B2RXH2 | JMJD2E catalytic domain, FDH-coupled NADH fluorescence (FDH is formaldehyde dehydrogenase) | Potency, µM (series often up to 57.1 µM), inactives show at the highest dose activity change, negative = inhibition, hits mostly inhibitors | hit rate 1.6% among 230,000 | AID 2147;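 note: 0% = wells with enzyme and -100% = buffer wells without enzyme; nearly all actives have a fitted effect of over 50% in size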
# HttQ103 aggreg = inhibitors of mutant huntingtin aggregate formation in PC12 cells; PC12 HttQ103-GFP aggregates, Acumen cytometry, 40 h; Potency, µM (top dose mostly 46.1 µM), for the others: top-dose activity change, negative = inhibition, most hits filed as inhibitors; hit rate 1.1% among 220,000; AID 1688; active = well fitted curve in the direction sought with a large enough effect; inconclusive = small, poorly fitted or top-dose-only effect, or another doubt; inactive = no such curve, though single readings can be large; an effect the other way counts as inactive or inconclusive; note: % is set by controls: 0 for no effect and ±100 for the full control effect; nearly all actives have a fitted effect of over 60% in size
#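 Using laser scanning cytometry, GFP-positive aggregates were counted after lysis of PC12 cells induced with 100 nM tebufenozide to express HTT exon 1 Q103–GFP. Compounds were tested in titration.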
# LMNA splice mod = modulators of lamin A splicing; HeLa LMNA splicing GFP/RFP minigene ratio, 48 h; Potency, µM (top dose mostly 46.1 µM), for the others: top-dose ratio change, negative = inhibition, usual class: inhibitors; hit rate 0.01% among 200,000; AID 1487; active = well fitted inhibition curve with a large enough effect in the signal ratio, with a control signal flat, not every such curve was filed as active; inconclusive = small, poorly fitted or top-dose-only effect, or effect the other way, or a change in a side signal; the % refers to the signal ratio; note: % is set by controls: 0 for no effect and ±100 for the full control effect
#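 Read-out is the ratio of GFP to DsRed2 object intensity, acquired by 488 nm laser-scanning cytometry on HeLa lamin A-EGFP minigene reporter cells. Compound incubation 48 hrs at 37 °C in Opti-MEM with 2% FBS; DMSO 0.5% final.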
# HPGD inh = inhibitors of human 15-hydroxyprostaglandin dehydrogenase (HPGD); AID 894; purified HPGD, NADH fluorescence kinetic, PGE2 substrate; Potency, µM, for the others: at the top dose activity change, negative = inhibition, hits mostly inhibitors; P15428; hit rate 4.3% among 150,000; note: % is set by controls: 0 for no effect and ±100 for the full control effect
# Target sequence (P15428 whole entry, looked up): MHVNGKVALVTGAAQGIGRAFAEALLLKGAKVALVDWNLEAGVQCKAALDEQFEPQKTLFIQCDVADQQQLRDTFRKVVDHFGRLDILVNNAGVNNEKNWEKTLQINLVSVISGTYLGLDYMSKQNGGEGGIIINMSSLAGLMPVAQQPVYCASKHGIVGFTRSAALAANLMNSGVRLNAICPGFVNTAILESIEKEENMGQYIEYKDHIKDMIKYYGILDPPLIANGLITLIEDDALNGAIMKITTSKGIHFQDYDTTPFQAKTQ
#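 20 nM HPGD preincubated 15 min at room temperature with compound in 50 mM Tris-HCl pH 8, 0.01% Tween 20. Started with 1 mM NAD+ and 30 uM prostaglandin E2; NADH fluorescence (360/450 nm) read 5 times over 30-s intervals, last minus first.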
# ALDH1A1 block = inhibitors of human aldehyde dehydrogenase 1A1; P00352; AID 1030; hit rate 7.3% among 220,000; Potency, µM (highest dose often 75.3 µM), without a hit: top-dose activity, negative = inhibition, most hits filed as inhibitors; Purified ALDH1A1, NADH fluorescence, propionaldehyde substrate;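 note: plate controls were no enzyme wells and a reference inhibitor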
# Target sequence (P00352 whole entry, looked up): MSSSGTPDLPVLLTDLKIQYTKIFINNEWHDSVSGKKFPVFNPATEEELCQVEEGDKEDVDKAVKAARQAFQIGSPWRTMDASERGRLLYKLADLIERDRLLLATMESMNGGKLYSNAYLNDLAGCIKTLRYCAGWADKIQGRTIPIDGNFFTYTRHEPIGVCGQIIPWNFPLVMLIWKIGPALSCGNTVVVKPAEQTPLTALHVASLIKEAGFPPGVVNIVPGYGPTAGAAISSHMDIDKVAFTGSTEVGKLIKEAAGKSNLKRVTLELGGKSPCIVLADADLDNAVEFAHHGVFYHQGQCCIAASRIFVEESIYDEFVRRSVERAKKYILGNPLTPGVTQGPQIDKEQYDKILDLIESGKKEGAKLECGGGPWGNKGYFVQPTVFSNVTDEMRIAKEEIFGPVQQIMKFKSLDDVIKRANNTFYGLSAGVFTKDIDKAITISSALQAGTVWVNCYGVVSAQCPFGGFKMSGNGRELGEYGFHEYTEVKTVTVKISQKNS
# * hit, by the source's call; ? = inconclusive; nt = no result shown; [ ] = another dose, or the depositor's remark. Unless noted, calls come from the whole dose curve; as a rule, active = well fitted inhibition curve with a large enough effect (not every such curve was filed as active); inconclusive = small, poorly fitted or top-dose-only effect, or another doubt; inactive = no such curve, though single readings can be large or run the other way. Potency is the fitted concentration of half-maximal effect.
SMILES,HTT cytoprotect,JMJD2E inh,HttQ103 aggreg,LMNA splice mod,HPGD inh,ALDH1A1 block
CC(=O)OCC1(C)CN(c2ccccc2)N(C(C)=O)C1=O (configuration not stated),-34.1%,-7.4%,-8.3%,nt,nt,?
CC(=O)Nc1cccc(Oc2ncnc3scc(-c4ccc(C)cc4)c23)c1,-10.2%[10 µM],7.7%,21.4%,?,28.2µM*,?
Cc1cc(C)nc(N2CCN(C(=O)c3ccc(S(=O)(=O)N4CCCCCC4)cc3)CC2)n1,-2.6%,-6.4%,-18.3%,?,nt,17.8µM*
Cc1ccc(OCCN2CCN(c3ncnc4sc(C)c(C)c34)CC2)cc1,-27.9%,4.2%,2.51µM*,?,-23.0%,-4.2%
c1ccc2c(c1)CCN(c1ncnc3nc[nH]c13)C2,27.4%[10 µM],1.6%,-18.2%,?,-19.2%,-2.8%
FC(F)(F)c1cnc(Oc2ccccc2-c2nnco2)c(Cl)c1,-17.0%,-14.6%,-17.6%,5.2%,-27.8%,13.7%
N=c1ccn(Cc2cccc(Cl)c2)cc1,-83.6%[0.074 µM],1.0%,?,?,-6.4%,?
C/C(=C\CNc1ncnc2c1ncn2[C@@H]1O[C@H](CO)[C@@H](O)[C@H]1O)CO,-94.0%,nt,nt,nt,-13.4%,-9.0%
O=C(C[n+]1ccc2ccccc2c1)c1ccc(NC(=O)c2ccccc2)cc1,nt,-7.9%,nt,nt,nt,-0.8%
Oc1ccc(/C=N\Nc2cc(N3CCOCC3)nc(N3CCOCC3)n2)c(O)c1,-4.3%[10 µM],14.1µM*,-27.6%,?,-8.8%,-3.2%
CC1CCN(C(=O)CSc2nc3c(cnn3-c3ccccc3)c(=O)[nH]2)CC1,-36.6%,1.3%,?,6.1%,?,?
O=C(CNS(=O)(=O)c1ccccc1)OCC(=O)c1ccc([N+](=O)[O-])cc1,-15.2%[10 µM],3.9%,2.4%,-12.2%,-3.5%,1.12µM*
O=C(CSc1nc2[nH]ncc2c(=O)n1-c1ccc(Cl)c(Cl)c1)NCc1ccccc1Cl,2.7%[10 µM],4.0%,-20.9%,10.1%[9.22 µM],nt,-1.0%
CC(NC(=O)COC(=O)Cc1ccsc1)C1CC2CCC1C2 (configuration not stated),-6.9%,-0.5%,10.6%,7.2%,28.2µM*,-1.6%
CCn1c(SCC(=O)Nc2nccs2)nnc1-c1cc2cccc(OC)c2o1,-2.1%,1.7%,2.4%,7.9%,-23.6%,-6.8%
Cc1cc(C)n(CC(=O)N/N=C/c2cccc([N+](=O)[O-])c2)n1,nt,-4.8%,-10.8%,?,-8.6%,-10.9%
c1ccc(-c2nnc(CSc3nncs3)o2)cc1,-26.2%,-3.9%,-11.6%,10.4%,25.1µM*,-8.0%
CCc1cc(C(=O)c2ccc(OC)cc2)c(N)s1,nt,4.2%,0.112µM*,nt,nt,nt
CC1C2NC(=O)N(Cc3ccccc3)C1(C)Oc1ccccc12 (configuration not stated),11.3%,-2.1%,-32.2%,?,nt,8.6%
Cc1occc1C(=O)N1CCN(S(C)(=O)=O)CC1,5.7%[0.074 µM],1.1%,-7.0%,2.3%,3.6%,20µM*
O=C(CSc1nccc(=O)[nH]1)Nc1ccc(Br)c(Cl)c1,1.1%[0.074 µM],2.4%,-24.9%,?,31.6µM*,?
CCn1c(/C=C/N(C)c2ccccc2)[n+](CC)c2ccc(Cl)cc21,-59.3%[10 µM],-23.4%,4.47µM*,?,-14.2%,?
CCCOc1ccc(OCCSc2ncccn2)cc1,8.6%[10 µM],5.6%,-0.8%,-9.2%,14.1µM*,2.4%
O=C(Cc1ccccc1)NNc1ccc2ccccc2c1,19.3%[10 µM],25.1µM*,?,?,nt,-8.5%
O=C(COC(=O)Cc1ccsc1)NCc1ccc(Cl)cc1,8.8%[1.9 µM],3.4%,-2.8%,-10.7%,28.2µM*,12.2%
SMILES,HTT cytoprotect,JMJD2E inh,HttQ103 aggreg,LMNA splice mod,HPGD inh,ALDH1A1 block
CC(C)(C)C(=O)CN1CCN(S(=O)(=O)c2ccc(F)cc2)CC1,3.8%[10 µM],-10.3%,-1.4%,-1.4%,-1.8%,-9.3%
Cc1ccc(C(=O)CC2(O)C(=O)N(Cc3ccccc3Cl)c3ccccc32)o1 (configuration not stated),-32.7%,-13.0%,3.16µM*,?,-21.2%,3.55µM*
O=C(NCC(c1cccs1)S(=O)(=O)c1cccs1)c1cccc(F)c1 (configuration not stated),nt,nt,nt,16.1%[46 µM],nt,nt
Cc1ccc(S(=O)(=O)Nc2cc(Cl)c(O)cc2C)cc1,-12.9%,1.8%,?,?,-0.2%,?
C(=N/n1c2ccccc2c2ccccc21)/c1ccco1,2.4%,-10.7%,-7.0%,3.4%,-14.0%,10µM*
O=C1/C(=N/n2cnnc2)c2ccccc2N1Cc1ccccc1,-19.8%,8.5%,1.8%,21.1%,-19.0%,0.0891µM*
COC(=O)C1Sc2[nH]c(=O)sc2C(c2ccc(Cl)cc2)C1C(=O)OC (configuration not stated),-14.7%,-3.6%,-1.1%,0.9%,-14.4%,11.2µM*
O=C(N/N=C/c1cc([N+](=O)[O-])ccc1O)C1C2CCCCC21 (configuration not stated),1.4%[10 µM],?,-2.9%[9.22 µM],?,nt,-2.9%
Cc1ccc(C(NC(=O)N2CCCC2)C(Cl)Cl)cc1F (configuration not stated),-6.9%,-7.0%,-4.2%,-25.1%[46 µM],nt,11.2µM*
CCCCNC(=O)c1ccc(NC(=O)C2CCCO2)cc1 (configuration not stated),-2.0%[1.9 µM],-2.2%,17.5%,9.2%,?,-6.6%
O=C1/C(=C/c2ccncc2)Oc2cc(OS(=O)(=O)c3ccccc3)ccc21,4.1%[10 µM],-8.1%,3.7%[9.22 µM],nt,nt,nt
CN(C)c1ccccc1C(=O)N1CCCC(C(=O)c2ccc3ccccc3c2)C1 (configuration not stated),9.4%,4.0%,31.6µM*,nt,nt,?
CC(=O)c1cccc2c(O)c(C3=Nc4ccccc4C3=O)[nH]c12,-14.7%[1.9 µM],?,5.4%,?,14.1µM*,?
O=C(COC(=O)CCc1nc2ccccc2c(=O)[nH]1)Nc1ccc2c(c1)OCO2,-2.3%[10 µM],-8.4%,-3.2%[9.22 µM],nt,nt,0.3%
C[C@@H]1C[C@](C)(C(=O)c2ccco2)C=C1c1ccco1,-44.1%,-9.2%,nt,nt,-8.4%,14.1µM*
CN1CC(=O)N(CC(=O)Nc2cc(Cl)cc(Cl)c2)C1=O,-10.7%,1.2%,8.5%,?,nt,10µM*
COc1ccccc1C1C=C(c2ccc(C)cc2)Nc2nnnn21 (configuration not stated),-4.2%[0.074 µM],?,-7.3%,?,-14.6%,14.1µM*
O=C(c1cccc(F)c1)N1CCC(c2nc3ccccc3s2)CC1,-15.6%,-6.9%,-10.8%,nt,nt,-17.8%
Cc1ccc(-n2c(C)cc(C(=O)COC(=O)c3c(C)noc3C)c2C)cc1,-49.3%,-3.5%,10µM*,?,-10.6%,5.9%
CC1CCN(C(c2ccc(N(C)C)cc2)c2nnnn2C(C)(C)C)CC1 (configuration not stated),-4.2%[10 µM],?,-1.7%,9.6%,-28.6%,?
O=C(COc1ccc(F)cc1)NCc1ccc2c(c1)CCN2C(=O)c1ccccc1,nt,nt,nt,-1.3%[46 µM],nt,nt
O=[N+]([O-])c1ccc2c(c1)Cc1cc(N=Cc3ccc4c(c3)OCO4)ccc1-2,6.7%[10 µM],nt,nt,nt,-3.0%,-3.0%[13.5 µM]

# Screens (PubChem BioAssay)
